Laboratory results published in PubChem BioAssay AID624330 (Southern Research Specialized Biocontainment Screening …, 2012).
Screen size: about 340,000 compounds; about 2,100 (0.62%) were called active.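 How the source made its calls: active means first-screen hits whose inhibition reached a set limit at any dose in the follow-up dose series; inconclusive means inhibition above the set first-screen limit but never retested; inactive means the rest.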 These entries were drawn from the full list. Measured potencies and affinities stand elsewhere.

What follows are compounds tested against Rac GTPase-activating protein 1 (Homo sapiens) (UniProt Q9H0H5) (assay: blockers of MgcRacGAP-driven Rac1 GTP hydrolysis – biochemical, ADP Hunter fluorescence, primary and confirmatory, confirmation (AID 624330;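 further: fluorescence reports GDP produced by GAP-driven GTP hydrolysis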)). Settings: MgcRacGAP-stimulated Rac1 GTP hydrolysis, at 30 µM, hits give high values, GST-tagged Rac1 F28L mutant substrate.
Rac GTPase-activating protein 1 (Homo sapiens), sequence (Q9H0H5 whole entry, looked up): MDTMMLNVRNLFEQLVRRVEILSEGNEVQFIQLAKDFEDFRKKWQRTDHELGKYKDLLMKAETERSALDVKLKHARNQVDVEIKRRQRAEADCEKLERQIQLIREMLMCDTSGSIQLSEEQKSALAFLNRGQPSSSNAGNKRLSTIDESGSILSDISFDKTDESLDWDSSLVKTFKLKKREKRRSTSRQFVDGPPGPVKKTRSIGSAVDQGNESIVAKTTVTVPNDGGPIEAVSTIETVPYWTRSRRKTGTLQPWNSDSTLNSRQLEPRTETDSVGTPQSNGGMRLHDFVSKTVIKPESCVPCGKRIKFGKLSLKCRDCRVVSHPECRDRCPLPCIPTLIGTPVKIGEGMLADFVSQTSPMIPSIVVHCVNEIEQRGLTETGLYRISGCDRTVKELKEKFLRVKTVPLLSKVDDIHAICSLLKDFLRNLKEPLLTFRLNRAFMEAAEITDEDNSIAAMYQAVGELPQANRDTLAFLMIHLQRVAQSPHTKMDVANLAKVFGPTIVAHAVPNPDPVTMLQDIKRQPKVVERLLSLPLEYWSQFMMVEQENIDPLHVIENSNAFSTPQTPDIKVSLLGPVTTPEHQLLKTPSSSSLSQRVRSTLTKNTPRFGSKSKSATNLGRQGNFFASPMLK

inhibition, inactive:
COC(=O)c1ccsc1NC(=O)c1ccco1 6.38%
COc1cc(C(=O)COC(=O)c2ccncc2)cc(OC)c1OC 4.46%
Cc1cc(C(=O)C(=O)N(C)C)c(C)n1-c1ccc(Cl)c(Cl)c1 14.3%
CC1CN(C(=O)c2ccc(NS(=O)(=O)c3cccc(Cl)c3)cc2)CC(C)O1 (centres undefined) 5.38%
NS(=O)(=O)c1ccc(N=Cc2c(O)n(-c3nccs3)c(=O)c3ccccc23)cc1 1.11%
Cc1ccc(NC(=O)N/C=C/c2ccco2)c(C)c1 7.78%
CNC(=S)N1CCc2sccc2C1C (centres undefined) 9.43%
N#Cc1c2ccc(OCC(=O)NCc3ccco3)cc2n2ccccc12 8.65%
CCOC(=O)Cc1csc(NC(=O)/C=C/c2ccco2)n1 7.86%
CN(C)c1nc2ccccc2c(N)c1-c1ccccc1 31%
Nc1c2ccccc2nc2ccccc12 12.6%
CC1(C)CC(NC(=O)C2CCC(=O)N(Cc3ccccc3F)C2)CC(C)(C)C1 (centres undefined) 6.51%
Cc1cc(C)c(S(=O)(=O)NC(C)C)c(C)c1-n1cnnn1 4.49%
Cc1cc(C)c(S(N)(=O)=O)c(C)c1-n1cnnn1 1.87%
COc1ccc(-c2nn(-c3ccccc3)cc2/C=N/NC(=S)NC(C)C)cc1OC 7.12%
CCOC(=O)C1CCN(C(=O)c2cc(S(=O)(=O)N3CCCCC3)ccc2C)CC1 -9.49%
CC(C)c1nc(SCC(=O)Nc2ccc(N3CCOCC3)cc2)c2ccccc2n1 9.39%
CN(C)c1ccc(NC(=O)CSc2nc(C3CC3)nc3ccccc23)cc1 -1.11%
COCCn1c(SCC(=O)c2ccc3c(c2)OCCO3)nnc1-c1ccco1 8.82%
O=C1NC(=O)N(c2ccccc2)C1=O 10%
O=C(O)COc1ccccc1/C=N/NC(=O)Cc1ccccc1 9.01%
CC(C)Cc1nc2sc3c(c2c(=O)n1N)CC(C)(C)OC3 -0.31%
Oc1ccc(C[C@H]2CNC(=S)N2CC2CCCN2C[C@H](Cc2ccc(O)cc2)N2C[C@H](Cc3ccccc3)N(CCc3ccccc3)C2=S)cc1 (some centres undefined) 10.5%
Cc1cc2c(cc1S(=O)(=O)N1CC(C)CC(C)C1)OCC(=O)N2 (centres undefined) 1.63%
COc1cccc(/C=C/C(=O)OC(C)C(=O)Nc2c(C)n(C)n(-c3ccccc3)c2=O)c1 (centres undefined) 1.46%
COc1cc(/C=C/C(=O)OCC(=O)Nc2c(C)n(C)n(-c3ccccc3)c2=O)cc(OC)c1OC -6.63%
COc1cc(/C=C/C(=O)OCC(=O)Nc2c(C)n(C)n(-c3ccccc3)c2=O)ccc1OCC#N 3.82%
Cc1c(NC(=O)C(C)OC(=O)/C=C/c2ccccc2)c(=O)n(-c2ccccc2)n1C (centres undefined) 2.8%
CCCCCCn1c(CN2CCN(C)CC2)nc2c1c(=O)n(C)c(=O)n2C 0.38%
CCOC(=O)Cc1csc(NC(=O)CSc2nc(N)c3c(C)c(C)sc3n2)n1 -6.82%
O=C(CSc1nc2ccccc2o1)NCC1CCCO1 (centres undefined) 5.06%
CCC(c1nnnn1Cc1ccc(OC)cc1)N1CCN(c2ccc(OC)cc2)CC1 (centres undefined) 24.3%
Cc1cc2oc(=O)cc(CSc3nc(N)cc(N)n3)c2cc1C(C)C 11.9%
N#Cc1ccc(N[C@@H]2CCN3C(=O)c4ccccc4[C@@H]3C[C@H]2O)cc1 4.35%
O=C1c2ccccc2[C@@H]2C[C@@H](O)[C@H](Nc3ccccc3)CCN12 8.38%
CCC1CCCCN1Cc1ccc(OC)c(C)c1 (centres undefined) 14.3%
Cc1ccc(S(=O)(=O)NCCS(=O)(=O)N2CCN(c3ccccc3)CC2)cc1 -3.13%
CC(C)(c1ccc(O)c([N+](=O)[O-])c1)c1ccc(O)c([N+](=O)[O-])c1 5%
N=C(N)SCc1ccc(O)c([N+](=O)[O-])c1 14.6%
CN(CC(=O)Nc1ccc2c(c1)CCC2)CC(=O)Nc1ccccc1Br 3.47%
CC(=O)Nc1c(Cl)cc2c(c1Cl)Cc1cc(N)ccc1-2 2.49%
Nc1ccc2c(c1)Cc1c(F)cccc1-2 19.7%
COc1cc2c(cc1[N+](=O)[O-])-c1ccccc1C2 -0.68%
O=[N+]([O-])c1cc2c(cc1Br)-c1ccccc1C2 3.13%
COc1cc(N)ccc1-c1cc2ccccc2oc1=O 3.42%
CC(=O)Nc1cc2c(cc1Cl)-c1ccccc1C2 0.41%
Nc1ccc2c(c1)CCC2=O 1.82%
Nc1ccc2c(c1)Cc1cc(Cl)c(Cl)cc1-2 31.7%
O=C(CCc1nc2ccccc2s1)NCc1ccccc1F 3.81%
CCSC1=N/C(=C\c2ccccc2)C(=O)N1 7.65%
C/C(=N/NC(=O)C1CC1(c1ccccc1)c1ccccc1)c1ccco1 (centres undefined) 10.7%
COc1cc2cc(CN(Cc3cccnc3)C(=O)Nc3ccccc3)c(=O)[nH]c2cc1OC 13.6%
CCCCn1c(N)c(N(CCOC)C(=O)CCN2C(=O)C3CC=CCC3C2=O)c(=O)[nH]c1=O (centres undefined) 9.87%
O=C(NCC(=O)N1CCCCCCC1)c1ccc(Cl)c(Cl)c1 16.3%
CC(=O)Nc1ccc2c(c1Br)Cc1ccccc1-2 2.11%
Nc1c(Cl)cc2c(c1Br)Cc1ccccc1-2 13.1%
CC1CN(CC(=O)NC(C)c2ccccc2)CC(C)O1 (centres undefined) 10.1%
CC1Cc2ccccc2N1CC(=O)NC(c1ccccc1)c1ccccc1 (centres undefined) -0.83%
O=C(CN1CCCC1)NC(c1ccccc1)c1ccccc1 23.8%
O=C(CN1CCN(Cc2ccccc2)CC1)Nc1ccc(Cl)cc1 10.4%
Cc1ccc(NC(=O)CN2CCN(Cc3ccccc3)CC2)cc1F 6.45%
COCCNC(=O)CN1CCN(C(c2ccccc2)c2ccccc2)CC1 25.6%
O=C(CN1CCCCCC1)NC(c1ccccc1)c1ccccc1 25.4%
O=C(CN1CCN(C(c2ccccc2)c2ccccc2)CC1)NCc1ccccc1 4.24%
